Data on 49 molecules can be found in ChEMBL document CHEMBL3433997, “St. Jude Leishmania screening dataset” (2016).

Assay type in all cases: functional
The target in assay [1] is Solute carrier family 2, facilitated glucose transporter member 1 (Homo sapiens) (UniProt P11166). The experiment in a line: ST_JUDE_LEISH: Cytotoxicity at 2uM final concentration against transgenic Leishmania Mexicana promastigotes LmGLUT1 that are glucose transport deficient and complemented with the human glucose transporter GLUT1. Activity is measured by DNA content using SYBR green in vitro.

For assay [2], the target named is Hexose transporter 1 (Plasmodium falciparum) (UniProt O97467). The assay is described as follows: ST_JUDE_LEISH: Cytotoxicity at 2uM final concentration against transgenic Leishmania Mexicana promastigotes LmPfHT that are glucose transport deficient and complemented with the Plasmodium falciparum hexose transporter. Activity is measured by DNA content using SYBR green in vitro.

For assay [3], the target named is Glucose transporter (Leishmania mexicana) (UniProt O61059). The experiment in a line: ST_JUDE_LEISH: Cytotoxicity at 2uM final concentration against transgenic Leishmania Mexicana promastigotes LmGT2 that are glucose transport deficient and complemented with the L. Mexicana glucose transporter 2. Activity is measured by DNA content using SYBR green in vitro.

Solute carrier family 2, facilitated glucose transporter member 1 (Homo sapiens), sequence (P11166 whole entry): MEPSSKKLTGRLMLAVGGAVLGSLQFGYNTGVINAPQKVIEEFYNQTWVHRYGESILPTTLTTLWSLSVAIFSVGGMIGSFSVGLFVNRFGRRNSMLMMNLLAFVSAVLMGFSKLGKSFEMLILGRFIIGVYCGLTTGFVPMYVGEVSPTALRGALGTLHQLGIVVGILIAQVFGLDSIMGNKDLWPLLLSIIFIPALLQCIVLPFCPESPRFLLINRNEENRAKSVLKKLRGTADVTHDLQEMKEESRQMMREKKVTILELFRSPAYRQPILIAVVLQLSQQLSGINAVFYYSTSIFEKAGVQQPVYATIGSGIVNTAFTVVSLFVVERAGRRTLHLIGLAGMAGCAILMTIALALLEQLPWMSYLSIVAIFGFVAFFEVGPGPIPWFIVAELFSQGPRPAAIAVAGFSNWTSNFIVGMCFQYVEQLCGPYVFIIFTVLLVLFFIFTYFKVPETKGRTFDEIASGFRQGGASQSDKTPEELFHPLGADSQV

As to `OC(CNCc1ccccc1OCc1ccccc1)c1cccc(C(F)(F)F)c1` (configuration not stated), the inhibition (commonly the relative decrease from the control value, in per cent) in assay [1] was determined as 15.1%; in assay [2] it was 11.6%; in assay [3], 10.8%.

In the case of `Cc1cccc2nc(-c3ccc(-c4cccc(NC(=O)c5ccncc5)c4)cc3)[nH]c12`, the inhibition in assay [1] was 0.03%; in assay [2] it was -0.47%; in assay [3] it was 1.08%.

In the case of `CCN1CCC(N(Cc2ccc(-c3ccc(C(F)(F)F)cc3)cc2)C(=O)Cn2c(CCc3cccc(F)c3F)cc(=O)c3c2CCCC3)CC1`, the inhibition in assay [1] is 0.35%; in assay [2], 0.64%; in assay [3] it was 0.87%.

Regarding `O=C(Nc1ccc(Cl)c(C(F)(F)F)c1)Nc1ccc(Cl)c(C(F)(F)F)c1`, the inhibition worked out at 0.91% in assay [1], 1.04% in assay [2] and 2.07% in assay [3].

On to `COc1cc2ccccc2cc1CCNCCCCNCCc1cc2ccccc2cc1OC`, for which the inhibition in assay [1] came out at 101%; in assay [2], 82.7%; in assay [3], 104%.

In the case of `CCN1CCN(c2cc(C)c3cc(NC(=O)c4cncc(Br)c4)ccc3n2)CC1`, the inhibition in assay [1] is -0.07%; in assay [2] it was -1.3%; in assay [3] it was -2.43%.

Take `O=C(Nc1cccc(F)c1)N(Cc1ccc(-c2ccc(CN3CCNCC3)cc2)cc1)C1CCN(Cc2ccccc2)CC1`: the inhibition in assay [1] was -0.04%; in assay [2], -0.99%; in assay [3] it was -1.59%.

Turning to `CC(C)(C)c1ccc2[nH]c(-c3ccc(/C=C/C(=O)NCc4cccc(C(F)(F)F)c4)cc3)nc2c1`, the figures for the inhibition in assay [1], in assay [2] and in assay [3] were 3.32%, 5.66% and 2.22%, respectively.

With `O=C(Cn1c(CCc2cccc(F)c2F)nc(=O)c2ccccc21)N(Cc1ccc(-c2ccc(C(F)(F)F)cc2)cc1)C1CCN(C2CCSCC2)CC1`, the inhibition in assay [1] was 1.28%; in assay [2] it was -2.32%; in assay [3], 3.92%.

For `COCCNCc1cccc(-c2ccc3c(Nc4cc(O)c(Cl)cc4F)ccnc3c2)c1`, the inhibition in assay [1] was 2.97%; in assay [2], 3.2%; in assay [3], 2.93%.

`COc1ccc(-c2ccc(NC(=O)c3ccc(Cl)cc3)cc2)cc1CN1CCNCC1`: the inhibition in assay [1] was 1.97%; in assay [2], 2.41%; in assay [3], 2%.

Consider `Cc1ccc(O)cc1Nc1ccnc2cc(-c3ccccc3)ccc12`, for which the inhibition in assay [1] came out at 7.87%; in assay [2] it was 8.41%; in assay [3], 7.72%.

With `COc1ccc2[nH]cc(C3CCN(CCC4CCN(C(=O)/C=C/c5ccc(Cl)c(Cl)c5)CC4)CC3)c2c1`, the inhibition in assay [1] was found to be 2.88%; in assay [2], 1.24%; in assay [3], 1.93%.

Regarding `O=C(NCCN1CCCC1)c1cccc(Nc2nccc(Nc3ccc(Oc4ccccc4)cc3)n2)c1`, the inhibition in assay [1] is 2.86%; in assay [2], 3.85%; in assay [3], 2.53%.

Take `COc1cccc2sc(Nc3nc(-c4ccccn4)cs3)nc12`: the inhibition in assay [1] was 0.13%; in assay [2] it was 1.96%; in assay [3] it was 2.52%.

On to `COc1ccc2nccc([C@@H](O)CN3CCC(NCCOc4c(C)cccc4F)CC3)c2c1`, for which the inhibition in assay [1] came out at 5.89%; in assay [2], 3.49%; in assay [3], 4.05%.

Turning to `Cc1cc(F)ccc1Nc1nc(N(C)c2ccccc2)c2cc(OCCCN(C)C)ccc2n1`, the inhibition in assay [1] came out at 2.53%; in assay [2] it was 3.15%; in assay [3], 4.25%.

As for `CS(=O)(=O)NCCCNCc1cccc(-c2ccc(-c3nc4ccccc4[nH]3)s2)c1`, the inhibition in assay [1] was 12.1%; in assay [2], 11.8%; in assay [3], 11%.

Consider `CC1(C)N=C(N)N=C(N)N1OCc1cccc2c1ccc1ccccc12`, for which the inhibition was 0.96% in assay [1], 2.76% in assay [2] and 0.32% in assay [3].

With `CC1CN(Cc2ccc(-c3ccc(-c4nc5cc(F)ccc5[nH]4)cc3)cc2)CC(C)O1` (configuration not stated), the inhibition in assay [1] is 6%; in assay [2], 6.63%; in assay [3] it was 3.77%.

Turning to `CCOc1ccccc1CCNCC1CCN(CC2CCCCC2)CC1`, the values for the inhibition in assay [1], in assay [2] and in assay [3] were 1.97%, -2.9% and 2.88%, respectively.

As to `COc1ccc(OCCCN2CCCCC2)cc1S(=O)(=O)c1ccc(OCc2ccc(C(F)(F)F)cc2)cc1`, the figures for the inhibition in assay [1], in assay [2] and in assay [3] were 2.4%, 0.01% and 2.1%, respectively.

Turning to `COc1cccc(-c2nn(C)c3sc(C(=O)Nc4cccnc4)cc23)c1`, the inhibition in assay [1] is 0.24%; in assay [2], -1.97%; in assay [3], -0.35%.

As for `CS(=O)(=O)CCNCc1ccc(-c2cc3c(Nc4ccc(OCc5cccc(F)c5)c(Cl)c4)ncnc3s2)[nH]1`, the inhibition in assay [1] is 0.33%; in assay [2], 0.24%; in assay [3], 0.92%.

Regarding `CN1CCC(NCc2ccc(-c3cnc(NCc4ccccc4)nc3)cc2)CC1`, the inhibition came out at 1.18% in assay [1], 4.31% in assay [2] and 2.57% in assay [3].

For the molecule `CCOc1ccccc1CCNC(C)Cc1ccc(C(=O)Nc2ccc(CC(C)NCCc3cccc(Cl)c3)cc2)cc1` (configuration not stated), the inhibition turned out to be 28% in assay [1], 34.1% in assay [2] and 3.04% in assay [3].

As to `CC(C)(C)NC(=O)COC(=O)c1c2c(nc3ccccc13)C(=Cc1ccc3c(c1)OCO3)CCC2`, the inhibition is 1.65% in assay [1], 1.17% in assay [2] and 0.48% in assay [3].

Turning to `CC(C)CN1C(=O)c2ccccc2C(C(=O)Nc2cccc(C#N)c2)C1c1cccs1` (configuration not stated), the figures for the inhibition in assay [1], in assay [2] and in assay [3] were -0.23%, -1.39% and -1%, respectively.

`O=C(Nc1cccc(-c2cccc(-c3nc4cc(C(F)(F)F)ccc4[nH]3)c2)c1)c1cccnc1`: the inhibition in assay [1] was 0.56%; in assay [2], 0.29%; in assay [3] it was -1.51%.

As to `O=C(Nc1cccc(C(F)(F)F)c1)c1cccc(S(=O)(=O)NCC2CCCN(CC3CCCCC3)C2)c1` (configuration not stated), the inhibition was -0.44% in assay [1], 0.12% in assay [2] and -2.09% in assay [3].

In the case of `Fc1ccc2nc(Nc3nc(-c4ccccn4)cs3)sc2c1`, the inhibition came out at 20.7% in assay [1], 10.8% in assay [2] and 0.2% in assay [3].

Take `COc1ccc2nccc(N(C)CC3(O)CCN(CCc4ccc5c(c4)OCCO5)CC3)c2n1`: the inhibition amounted to 0.49% in assay [1], 0.73% in assay [2] and 2.16% in assay [3].

With `COc1ccc(CNCCc2cccs2)cc1-c1ccc(S(=O)(=O)NCCN2CCCC2)cc1`, the inhibition worked out at 5.85% in assay [1], 5.79% in assay [2] and 2.85% in assay [3].

On to `Cc1nc(C)c(-c2ccc(C(=O)c3ccc(Cl)cc3)cc2)c(O)c1Cl`, for which the inhibition in assay [1] was 8.16%; in assay [2], 10.4%; in assay [3], 9.25%.

On to `CC(C)[C@@H](C(=O)NCc1cccc(C(F)(F)F)c1)N1C(=O)CCC1C(=O)Nc1ccc([N+](=O)[O-])cc1` (some centres not stated), for which the inhibition in assay [1] was found to be 2.24%; in assay [2], 1.67%; in assay [3], 2.73%.

In the case of `CCOc1cc2ccccc2cc1CNCCCCCCNCc1cc2ccccc2cc1OCC`, the inhibition stood at 5.01% in assay [1], 7.4% in assay [2] and 0.64% in assay [3].

For the molecule `COc1cccc(CNC[C@@H](O)[C@H](Cc2ccccc2)NC(=O)c2cc(C3CCCC3)cc(N3CCCCS3(=O)=O)c2)c1`, the inhibition came to 0.71% in assay [1], 1.78% in assay [2] and 0.92% in assay [3].

On to `CCCC(C)Nc1nc(C)cc(N[C@@H](Cc2ccccc2)C(=O)Nc2ccc(OC)cc2)n1` (some centres not stated), for which the inhibition in assay [1] amounted to 4.27%; in assay [2], 5.6%; in assay [3], 0.54%.

Take `Cc1nc2ccc(-c3nc4cc(N)ccc4[nH]3)cc2[nH]1`: the figures for the inhibition in assay [1], in assay [2] and in assay [3] were -2.46%, 10% and 1.44%, respectively.

Turning to `CCOC(=O)c1ccc(N2CCN(c3cc(Cl)ccc3C)CC2)c(NC(=O)Nc2ccc(Cl)c(Cl)c2)c1`, the inhibition in assay [1] is -3.21%; in assay [2], -3.18%; in assay [3] it was -0.61%.

Turning to `CCC(C)(C)C1CCc2nc(N)nc(N)c2C1` (configuration not stated), the inhibition in assay [1] stood at 67%; in assay [2], 71.9%; in assay [3], 56.1%.

On to `O=C(Nc1cccc2ccccc12)N1CCC(NS(=O)(=O)c2cccc(C(F)(F)F)c2)CC1`, for which the figures for the inhibition in assay [1], in assay [2] and in assay [3] were 0.57%, 0.62% and 0.91%, respectively.

As for `CC(=O)c1cccc(S(=O)(=O)NCCCNc2nc3cc(C)cc(C)c3cc2C#N)c1`, the values for the inhibition in assay [1], in assay [2] and in assay [3] were -0.68%, 1.78% and -1.77%, respectively.

Take `CN(c1ccc(C(=O)N[C@@H](CCC(=O)O)C(=O)O)cc1)S(=O)(=O)c1ccc2nc(N)[nH]c(=O)c2c1`: the inhibition in assay [1] was 2.98%; in assay [2] it was -0.77%; in assay [3], 0.27%.

`COc1ccccc1CCNc1nc(C)cc(N[C@@H](Cc2ccccc2)C(=O)NCCOc2ccccc2)n1`: the figures for the inhibition in assay [1], in assay [2] and in assay [3] were 1.72%, 1.1% and -2.09%, respectively.

In the case of `Nc1nc(N)c2nc(C3CC=CCC3)c(N)nc2n1` (configuration not stated), the inhibition in assay [1] was 2.95%; in assay [2], 3.81%; in assay [3], -0.04%.

For `O=C(Nc1cccc(-c2ccc(-c3nc4cc(C(F)(F)F)ccc4[nH]3)cc2)c1)Nc1ccc(F)c(F)c1F`, the figures for the inhibition in assay [1], in assay [2] and in assay [3] were -0.86%, 0.2% and 0.37%, respectively.

Turning to `COc1cccc(C(=O)NC(c2ccc(Cl)cc2Cl)c2cc(Cl)c3cccnc3c2O)c1` (configuration not stated), the figures for the inhibition in assay [1], in assay [2] and in assay [3] were 0.8%, -0.13% and 1.53%, respectively.

As to `Cc1[nH]c(C)c(-c2ccc(-c3ccccc3F)nc2)c(=O)c1Br`, the figures for the inhibition in assay [1], in assay [2] and in assay [3] were 2.19%, 4.24% and 1.41%, respectively.
